# Assay results as given in ChEMBL document CHEMBL4513216, “Probing the Open Global Health Chemical Diversity Library for Multistage-Active Starting Points for Next-Generation Antimalarials” (ACS Infect Dis, 2020).
# Hit rate of the full screen: of about 69,000 compounds, about 8,600 (12%) showed an effect of 50% or more. For the sample, strong results were picked, then their nearest neighbours and some compounds at random.
# Test system: Plasmodium berghei
# Experiment: Screen against P. berghei liver stage (PbLuc), transformed with Luciferase, at 10uM
# Format: functional, HepG2
# Conditions: tested at 10 uM
row,Compound,INHIBITION
1,c1ccc2oc(CN3CCCC3c3noc(C4CC4)n3)nc2c1 (stereo unspecified),-87.5025%
2,O=C(NCCNS(=O)(=O)N1CCCCCC1)c1ncccc1O,-13.6%
3,COc1ccc(CC(=O)N2CCCCC2Cn2cccn2)cc1OC (stereo unspecified),0.79%
4,NC(=O)c1cc2c(nc1CCOc1ccc(F)cc1)CCC2,31.2%
5,Cc1ccc(-c2ccnc(N(C)CC3CCCO3)n2)c(C)n1 (stereo unspecified),47.4%
6,Cc1c(S(=O)(=O)N2CCOCC2)cc2c(C)cc(=O)n3c2c1CCC3,2.45%
7,O=C(c1ccc[nH]1)N1CCO[C@]2(CCC[C@@H]2COc2cccnc2)C1,-34.7%
8,Cc1cc(=O)[nH]c(-n2nc(C)c(CCC(=O)NCC(C)C)c2C)n1,11.3%
9,O=C1C[C@H]2[C@@H](CCN2C(=O)c2ccccc2)N1CCN1CCOCC1,30.1%
10,O=C(NC1(c2cccc(F)c2)CCOCC1)c1cc[nH]n1,13.5%
11,CCCc1[nH]n(C)c(=N)c1-c1ccc2c(c1)OCO2,27.6%
12,COCC(=O)N1CCOC2(CCCN(c3cnccn3)C2)C1 (stereo unspecified),52.3%
13,O=C(NC[C@@H]1C[C@@H]2CN(C(=O)CO)C[C@H]2O1)c1ccsc1,52.1%
14,COCCN(CCOC)C(=O)NC1CCCCC1,50.8%
15,Cc1cnn(CC2CN(CC(=O)Nc3c(C)nn(C)c3C)CCO2)c1 (stereo unspecified),26.4%
16,COc1nn(C)cc1C(=O)N1CCC(c2ccccc2)C1 (stereo unspecified),11.8%
17,Cc1nc(N(C)C)nc(C)c1NC(=O)c1ccccc1C(F)(F)F,46.3%
18,COc1ccc(-n2nc(C3CC3)nc2CCn2cnnn2)cc1,52.5%
19,Cc1ccc(C(=O)N2CCn3cc(CN4CCCCC4)nc3C2)o1,17.4%

row,Compound,INHIBITION
1,O=C(COc1coc(CN2CCCC2)cc1=O)Nc1cc(Cl)ccc1Cl,-12.5%
2,CCCN1CCC(Cc2noc(-c3ncccc3C)n2)CC1,12.9%
3,CC(C)n1c(=O)[nH]c2cn(-c3ccc(Cl)cc3)c(=O)n21,-10.1%
4,O=C(C[S+]([O-])Cc1ccc(Cl)cc1Cl)N1CCc2sccc2C1 (stereo unspecified),21.8%
5,CC(C)(N)c1nc(C(F)F)cc(=O)[nH]1,-4.35%
6,c1csc(-c2noc(C3CN(Cc4ccc5c(c4)CCO5)C3)n2)c1,52.5%
7,COCCn1cnc2ccc(NC(=O)c3c(C)noc3C)cc2c1=O,35.7%
8,O=C(O)[C@]12CCCN(C3CCOC3)C[C@H]1CN(c1ncccn1)C2 (stereo partly specified),31.2%
9,CC(=O)NCCc1cc2nc(-c3ccncc3)ccn2n1,14.105%
10,Cc1ccccc1CC(=O)N(C)C1CCN(c2ccccn2)CC1,42.9%
11,CNS(=O)(=O)c1cccc(C(C)NCc2ccco2)c1 (stereo unspecified),55.1%
12,CC(C)S(=O)(=O)N1C[C@@H](c2ccccc2)[C@H]2[C@H]1CCCCCN2C,16.5%
13,Cc1nc(Nc2ncccn2)cc(C2CCCN2C(C)C)n1 (stereo unspecified),-0.902%
14,CC(C)C(NC(=O)Cn1nc2c(cc1=O)CCCC2)C(=O)O (stereo unspecified),-0.621%
15,CN(C)[C@@H]1CCN(C(=O)c2cccn2C)[C@H]1Cc1cnn(C)c1,57.9%
16,Cc1ccsc1CNC(=O)c1ccc2c(c1)CCC(=O)N2,-20.8%
17,CCCn1cc(CN2CCCC2c2cccc(-n3ccnc3)n2)cn1 (stereo unspecified),15.9%
18,COCCCN1C(=O)CC[C@H]2CN(c3ccnc4ccccc34)CC[C@H]21,63.9%
19,CC1CN(C)c2ccccc2CN1CCn1cncn1 (stereo unspecified),38%

row,Compound,INHIBITION
1,CNC(=O)C1(C)CN(S(=O)(=O)c2cccc(OC)c2)CCO1 (stereo unspecified),11.175%
2,CN(C)c1ncc(-c2ccc(F)cc2)c(C2CNCCO2)n1 (stereo unspecified),15.1%
3,COCCNC(=O)c1nc(NS(=O)(=O)c2ccccc2)sc1C,17.7%
4,CC(C)Oc1ccc(C(=O)NCc2ccc3c(c2)CCCN3C)cn1,29.2%
5,Cn1cc(S(=O)(=O)NCc2ccc(F)cc2)cn1,24.175%
6,O=c1[nH][nH]cc1-c1ccnc(NCCc2cccnc2)n1,59%
7,CO[C@@H]1CN(c2ccccc2)S(=O)(=O)[C@@]12CCN(C(C)=O)C2,34.3%
8,c1ccc(OC2CCCC2)c(CNC2CCc3ncnn3C2)c1 (stereo unspecified),62.8%
9,CCN(C)C(=O)Cn1c(-c2ccco2)nn(-c2ccccc2OC)c1=O,33.3%
10,Cn1ncc2c1CCCN(C(=O)C1CCCC1)C2,22.75%
11,COc1ncccc1CNC(=O)c1cnc(C)cn1,-7.7%
12,CCc1c(C)nc(N)nc1NCCSCc1[nH]cnc1C,69.4%
13,Cc1cc(C2CCCCN2C(=O)c2ccsc2)nc2nccn12 (stereo unspecified),71.3%
14,Cc1noc(C(C)C)c1C(=O)NCc1ccc(N(C)C)c(F)c1,29.2%
15,O=C1CC(c2cccnc2)c2c(c(C(=O)O)cn2-c2cccc(F)c2)N1 (stereo unspecified),-18.3%
16,CN(Cc1cnn(C)c1)C(=O)CCC(=O)c1ccc2c(c1)OCCO2,5.48%
17,O=C(CCn1c(=O)oc2ccccc21)NCC(O)c1ccc(Cl)cc1 (stereo unspecified),18.2%
18,CC(Cn1cccn1)C(=O)N1CCCN(Cc2cscn2)CC1 (stereo unspecified),-0.29%
